Source: PubChem BioAssay (National Center for Advancing Translational Sciences (NCATS))
An excerpt weighted towards active compounds, which were near 7.5% of everything screened.
ELG1 genotoxic = qHTS screen for small molecules that induce genotoxicity in human embryonic kidney (HEK293T) cells expressing luciferase-tagged ELG1. HEK293T ELG1-luciferase reporter, luminescence, 16 h. Potency, µM (doses to about 46 µM), inactives show at the highest dose activity change, positive = activation, most hits filed as activators. 330,000 compounds, 1.3% hits; further: % of control where 0% means no effect; nearly all actives have a fitted effect of over 60% in size
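Genotoxic stress is detected as increased luminescence from luciferase-tagged ELG1 in HEK293T cells, measured with ONE-Glo after a 16 hr treatment at 37 °C.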
Rab9 prom act = qHTS Assay for Rab9 Promoter Activators. 320,000 compounds, 2.8% hits. Huh7 Rab9 promoter-luciferase reporter, luminescence, 24 h. Potency, µM (titrated, usually from 9.22 µM), for the others: top-dose activation, negative = inhibition, hits mostly activators; further: % of control where 0% means no effect; nearly all actives have a fitted effect of over 60% in size
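Luminescence from Amplite-detected luciferase (10 minutes, ambient) reports Rab9 promoter activation. Before that, stable Rab9-luciferase Huh7 cells (1500/well, reduced-serum OP-MEM I plus 10% FBS) were exposed to compound for 24 hours at 37C.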
NPC1 promoter act = qHTS Assay for NPC1 Promoter Activators; Huh7 NPC1 promoter luciferase reporter, 24 h; Potency, µM (doses to about 9.22 µM), without a hit: top-dose activation, most hits filed as activators; 320,000 compounds, 2.4% hits; AID 485313, 2010; further: % of control where 0% means no effect; nearly all actives have a fitted effect of over 60% in size
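Stably transfected Huh7 (NPC1 promoter→luciferase), 1500 cells/well in Opti-MEM + 10% FBS, 2 h settle, then compound 24 h at 37 °C. Luminescence after 10 min with Amplite reagent.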
SMN2 splice up = qHTS Assay for Enhancers of SMN2 Splice Variant Expression. HEK293 SMN2-luciferase splicing reporter, luminescence, 30-36 h. Potency, µM (top dose mostly 46.1 µM), for the others: at the highest dose activity change, positive = activation, usual class: activators. 210,000 compounds, 2.8% hits. AID 1458, 2008; further: % of control where 0% means no effect; nearly all actives have a fitted effect of over 55% in size
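HEK293 cells carry an SMN2 […]–luciferase reporter in which exon 7 inclusion puts luciferase in frame. Cells were plated 10-12 h before compound addition, then incubated 30-36 h at 37C. ONE-Glo luminescence was read; sodium butyrate at 4.5 mM final served as control.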
FLuc counter = qHTS profiling assay for firefly luciferase inhibitor/activator using purifed enzyme and Km concentrations of substrates (counterscreen for miR-21 project). 360,000 compounds, 6.9% hits. Luciferin 4-monooxygenase (Photinus pyralis), P08659. Potency, µM (titrated, usually from 57.5 µM), for inactives: at the top dose activity change, negative = inhibition, actives largely listed as inhibitors. AID 588342, 2011. purified FLuc, Km substrates, luminescence inhibition;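 further: plate controls were vehicle for no effect and reference inhibitor for full effect; nearly all actives have a fitted effect of over 55% in size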
Target sequence (P08659 whole entry, looked up): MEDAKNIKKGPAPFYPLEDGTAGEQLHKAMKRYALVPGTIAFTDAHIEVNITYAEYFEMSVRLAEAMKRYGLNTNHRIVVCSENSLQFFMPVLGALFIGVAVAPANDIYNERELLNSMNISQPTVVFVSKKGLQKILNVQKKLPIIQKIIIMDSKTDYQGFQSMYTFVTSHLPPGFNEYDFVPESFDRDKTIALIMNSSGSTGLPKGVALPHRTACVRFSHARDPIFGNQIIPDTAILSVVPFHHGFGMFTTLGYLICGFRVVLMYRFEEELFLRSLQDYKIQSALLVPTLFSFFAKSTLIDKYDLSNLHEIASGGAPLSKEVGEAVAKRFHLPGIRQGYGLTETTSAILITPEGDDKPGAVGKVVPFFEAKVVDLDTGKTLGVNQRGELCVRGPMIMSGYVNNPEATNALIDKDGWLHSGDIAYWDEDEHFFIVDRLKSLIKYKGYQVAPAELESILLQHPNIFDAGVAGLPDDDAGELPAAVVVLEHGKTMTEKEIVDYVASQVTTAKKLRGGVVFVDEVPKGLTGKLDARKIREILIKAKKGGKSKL
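Purified P. pyralis luciferase, 10 nM final, with Km-level 10 uM D-luciferin and 10 uM ATP in 50 mM Tris acetate pH 7.5, 10 mM Mg acetate, 0.01% Tween-20, 0.05% BSA; 6-point qHTS titration about 60 µM downward; luminescence read.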
* hit, by the source's call; u = inconclusive; x = not tested or not shown; [ ] = remark or other dose. The call rests on the fitted dose curve; in most records, active means well fitted curve in the direction sought with a large enough effect; inconclusive means small, poorly fitted or top-dose-only effect, or another doubt; inactive means no such curve, though single readings can be large; an effect the other way counts as inactive or inconclusive. Potency means the concentration at half of the fitted maximal effect.

SMILES	ELG1 genotoxic	Rab9 prom act	NPC1 promoter act	SMN2 splice up	FLuc counter
O=C(CCn1c(=O)oc2ccccc21)N1CCC2(CC1)OCCO2	-1%	3%	9%	5%	-9%
Cc1ccc(OP(=O)(Oc2ccc(C)cc2)Oc2ccc(C)cc2)cc1	x	x	x	-10%	x
N[C@H](Cc1ccc2oc3cc(=O)c4ccccc4c-3nc2c1)C(=O)O	x	x	x	1%[9.22 µM]	x
O=C(Nc1ccc(OC(=O)N2CCCCC2)cc1)N1CCOCC1	1%	2%	-5%	x	4%
O=C1NC(=O)N(c2cccc(Br)c2)C(=O)/C1=C/c1ccsc1	0%	-7%	-2%	x	17µM*
O=C(N/N=C/c1c(O)n(C2CCCCC2)c(=S)[nH]c1=O)c1ccccc1O	3%[9.26 µM]	7%	1%	x	15µM*
CCN1C(=O)C(=Cc2ccc(C)s2)C(=O)N(CC)C1=S	u	18%	u	20µM*	u
COCC(=O)N1CCC2(CCCN(Cc3ccncc3)C2)CC1	x	x	x	-9%	x
C=CCNC(=S)Nc1ccc(OC(=O)Nc2ccc(Cl)c(Cl)c2)cc1	-10%	-3%	-7%	x	-17%
O=C1NC(=O)C(=Cc2cc(Cl)ccc2OCc2ccc(C(=O)O)cc2)C(=O)N1	0%	-1%	-2%	-9%	24µM*
Nc1c2c(nc3sc4c(c13)CCCC4)CCCCC2	14%	2.2µM*	2.8µM*	8.9µM*	1.9µM*
O=C(Nc1cccc(Cl)c1)OC1CN2CCC1CC2 (stereo not drawn)	-14%	18%	19%	x	13µM*
Cn1cc(C=C2C(=O)NC(=O)NC2=O)c2ccccc21	1%	-3%	0%	x	-9%
CC(Cc1ccccc1)NC(=O)/C=C/C(=O)O (stereo not drawn)	0%	-2%	0%	3%	-6%
Nc1c(C(=O)Nc2ccc(F)c(Cl)c2)sc2nc3c(cc12)N1CCC3CC1	x	x	x	-45%	8.5µM*
[N-]=[N+]=[N-]	x	x	x	-5%	x
ClC(Cl)Br	x	x	x	17%	x
CCOc1ccc2nc(N3CCC(C(=O)Nc4ccc(Br)cc4F)CC3)sc2c1	x	x	x	13µM*	15µM*
N#Cc1cccc(NC(=O)c2sc3nc4c(cc3c2N)N2CCC4CC2)c1	x	x	x	x	12µM*
O=C(Oc1c(Cl)cc(Cl)c2ccccc12)N1CCCCC1	u	0%	6%	-13%	u
CN(C(=O)Cc1ccc(Cl)c(Cl)c1)C(CN1CCCC1)c1cccc(N=C=S)c1 (stereo not drawn)	x	x	x	-92%	x
Cc1cc(C)cc(NC(=O)Cn2cc(C(=O)c3cccs3)c3ccccc32)c1	x	x	x	-42%	-9%
CC(=O)Nc1ccccc1C(=O)OCC(=O)Nc1ncccn1	9%	-3%	3%	x	-1%
O=C(Oc1ccccc1)N1CCC[C@@]2(CCN(Cc3nccs3)C2)C1	x	x	x	-20%	x
COc1ccc(NC(=O)CCc2nc(C3=CCN(Cc4cccc(C)c4)CC3)no2)c(OC)c1	x	x	x	x	-16%
SMILES	ELG1 genotoxic	Rab9 prom act	NPC1 promoter act	SMN2 splice up	FLuc counter
CCN(CC)c1ccc(/C=C2/C(=O)NC(=O)N(CC3CCCO3)C2=O)cc1 (stereo not drawn)	7%	8%	0%	-6%	17µM*
Cc1ccc(/C=C2\C(=O)NC(=O)N(CCc3ccc(F)cc3)C2=O)o1	u	1%	0%	10%	-9%
N=C1/C(=C\c2ccc(OC(=O)c3ccccc3Cl)cc2)C(=O)N=C2SC(N3CCOCC3)=NN12	9%	4%	14%	x	24µM*
CN1C(=O)C(=Cc2ccccc2OCc2ccc(Cl)cc2)C(=O)N(C)C1=O	u	1%	-3%	u	9.5µM*
Cc1ccccc1-n1c(O)c(/C=N/NC(=O)c2ccccc2O)c(=O)[nH]c1=S	17%	23%	17%	x	11µM*
C[n+]1c2ccccc2nc2ccc(NCCO)cc21	-18%	-5%[1.84 µM]	2%	x	19µM*
Cc1ccc2ccccc2c1C	x	x	x	-1%	x
